# The full list was thinned out, with hits kept by preference.
# VCAM1 TNFa pot – potentiators of TNFa-induced VCAM1 expression, primary screen, imaging, HUVEC, TNFa stimulus, immunofluorescence; HUVEC TNFa-stimulated VCAM-1 immunofluorescence, high-content imaging; scaled per plate to unstimulated/TNFa-only wells; activation, % at 2 µM; 0.19% of 93,000 active; AID 808, 2007;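 active means activation above the screen mean plus 3 SD, with well images confirming the hit on visual review, cut at about 28% in these data, passing the limit was not always enough; inconclusive means activation above that limit but images do not confirm it; inactive means activation not above that limit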;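 further: signal is the number of cytoplasmic VCAM-1 stained grains per positive cell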
# VCAM1 pot conf – potentiators of TNFa-induced VCAM1 expression, confirmation, imaging, HUVEC, triplicate retest | 230 tested, under 10 active | HUVEC TNFa-stimulated VCAM-1 immunofluorescence imaging | activation, % at 2 µM | shares compounds with VCAM1 TNFa pot;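 active means activation above 30% in triplicate retests at 2 µM, then confirmed by visual review of the well images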;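 further: scaled per plate between unstimulated and TNFa-stimulated DMSO control wells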
# Active calls of the source: *; ? = inconclusive.
SMILES,VCAM1 TNFa pot,others
CC(=O)OCc1nc2sc3c(c2c(=O)[nH]1)CCCC3,-1,
CC(Sc1nnc(-c2cccs2)n1-c1ccccc1)C(=O)NCc1ccco1 (configuration not stated),-3,
CCOC(=O)c1sc(NC(=O)/C=C/c2cnn(CC)c2C)c(C(=O)OCC)c1C,-1,
CCCNc1nc(Nc2ccc(C)cc2)nc(N2CCCC2)n1,-16,
CCc1nnc(SCC(=O)N2CCCc3ccccc32)nc1CC,?,VCAM1 pot conf=-22
O=C1Nc2ccc(F)cc2C12SCCS2,-2,
Cc1cc(C)n(-c2nc(-c3cccc(Cl)c3)cs2)n1,-90,
COc1ccc(-c2c3c(nc4sc5c(Cl)nc(C)nc5c24)CCC3)cc1,2,
Cc1ccc(S(=O)(=O)NCc2nnc(SCC(=O)Nc3cccc(C)c3C)n2C)cc1,7,
Cc1ccccc1-c1nc(CN2CCC(C(=O)NCCCN3CC(C)CC(C)C3)CC2)c(C)o1 (configuration not stated),-43,
CC1=[N+]([O-])C(C)(C)C(C)N(O)C1=O (configuration not stated),11,
O=C(O)c1cn(C2CC2)c2cc(N3CCOCC3)c(F)cc2c1=O,-5,
O=C(NCC1COc2ccccc2O1)c1cc2ccccc2o1 (configuration not stated),-16,
COCCn1nnnc1CN(CCCN1CCOCC1)Cc1cc2c(C)ccc(C)c2[nH]c1=O,-4,
COc1ccc(CCNC(=O)C2CCN(S(=O)(=O)N3CCCCCC3)CC2)cc1OC,3,
O=C(CN1C(=O)CSC1=O)NC1CCCCC1,42*,VCAM1 pot conf=-17
COc1ccc(C(=O)c2ccc(N3CCN(C4CC(=O)NC4=O)CC3)cc2)cc1F (configuration not stated),-7,
Cc1nnc(NC(=O)CSc2nccn2C)s1,6,
O=C(N/N=C/C(Cl)=C\c1ccccc1)c1cnccn1,63*,VCAM1 pot conf=-17
Cc1cccc(CCNS(=O)(=O)c2ccc3c(c2)oc(=O)n3C)c1,111*,VCAM1 pot conf=-14
CCOC(=O)c1cccc(NC(=O)C(C)N2C(=O)c3ccccc3C2=O)c1 (configuration not stated),36*,VCAM1 pot conf=-15
Cc1ccc(SCC(=O)NCc2cccnc2)cc1,-8,
COc1ccc2oc(=O)c(C(=O)NCc3cccnc3)cc2c1,15,
CCCCc1c(C)nn(-c2nnc3c4ccccc4n(C)c3n2)c1C,1,
Cc1[nH]n(-c2ccc([N+](=O)[O-])cc2)c(=O)c1C=NCCN1CCN(C(=O)c2cccc(F)c2)CC1,-6,
SMILES,VCAM1 TNFa pot,others
COc1cccc(-c2ccc(-c3noc(-c4cccs4)n3)c(OC)n2)c1,1,
COc1cccc(S(=O)(=O)Nc2ccc3sc(C)nc3c2)c1,5,
COc1ccc(OC)c(-n2c(-c3cccc(O)c3)n[nH]c2=S)c1,-7,
O=c1cc(-c2ccccc2)nc2nc(CCc3ccccc3)[nH]n12,48*,VCAM1 pot conf=-10
COc1ccc2oc(=O)c(C(=O)N3CCN(c4ccccc4)CC3)cc2c1,83*,VCAM1 pot conf=-9
COc1ccc(CCN2C(=O)CC(Sc3ncccc3C(=O)O)C2=O)cc1OC (configuration not stated),-27,
CCOC(=O)C(O)(CC(=O)c1ccc(OC)cc1)C(F)(F)F (configuration not stated),5,
Cc1ccc(-c2nnc(SCC(C)C)n2C)cc1,-8,
COC(=O)C(C)Sc1nc(-c2ccc(OC)cc2)nc2c1c(=O)n(C)c(=O)n2C (configuration not stated),32,
CC(C(=O)Nc1ccccc1Sc1ccccc1)N(c1ccccc1)S(C)(=O)=O (configuration not stated),-1,
O=C(COC(=O)CCS(=O)(=O)c1ccc(Cl)cc1)NC1CCCCC1,54*,VCAM1 pot conf=-14

# High-throughput results (PubChem BioAssay)
